The campaign covered roughly 310,000 compounds. About 14,000 (4.5%) showed an effect of 50% or more. Effects have a minus sign here. Only a selection was taken, and strong results are over-represented in it overall.
Target: human ether-à-go-go-related gene (hERG) potassium channel (human, UniProt Q12809)
Test: primary screen, population patch clamp on CHO cells stably expressing hERG; higher = less effect of the substance
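Also: peak tail current of the secondary pulse compared with the same well before compound.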

human ether-à-go-go-related gene (hERG) potassium channel, sequence (Q12809 whole entry, looked up): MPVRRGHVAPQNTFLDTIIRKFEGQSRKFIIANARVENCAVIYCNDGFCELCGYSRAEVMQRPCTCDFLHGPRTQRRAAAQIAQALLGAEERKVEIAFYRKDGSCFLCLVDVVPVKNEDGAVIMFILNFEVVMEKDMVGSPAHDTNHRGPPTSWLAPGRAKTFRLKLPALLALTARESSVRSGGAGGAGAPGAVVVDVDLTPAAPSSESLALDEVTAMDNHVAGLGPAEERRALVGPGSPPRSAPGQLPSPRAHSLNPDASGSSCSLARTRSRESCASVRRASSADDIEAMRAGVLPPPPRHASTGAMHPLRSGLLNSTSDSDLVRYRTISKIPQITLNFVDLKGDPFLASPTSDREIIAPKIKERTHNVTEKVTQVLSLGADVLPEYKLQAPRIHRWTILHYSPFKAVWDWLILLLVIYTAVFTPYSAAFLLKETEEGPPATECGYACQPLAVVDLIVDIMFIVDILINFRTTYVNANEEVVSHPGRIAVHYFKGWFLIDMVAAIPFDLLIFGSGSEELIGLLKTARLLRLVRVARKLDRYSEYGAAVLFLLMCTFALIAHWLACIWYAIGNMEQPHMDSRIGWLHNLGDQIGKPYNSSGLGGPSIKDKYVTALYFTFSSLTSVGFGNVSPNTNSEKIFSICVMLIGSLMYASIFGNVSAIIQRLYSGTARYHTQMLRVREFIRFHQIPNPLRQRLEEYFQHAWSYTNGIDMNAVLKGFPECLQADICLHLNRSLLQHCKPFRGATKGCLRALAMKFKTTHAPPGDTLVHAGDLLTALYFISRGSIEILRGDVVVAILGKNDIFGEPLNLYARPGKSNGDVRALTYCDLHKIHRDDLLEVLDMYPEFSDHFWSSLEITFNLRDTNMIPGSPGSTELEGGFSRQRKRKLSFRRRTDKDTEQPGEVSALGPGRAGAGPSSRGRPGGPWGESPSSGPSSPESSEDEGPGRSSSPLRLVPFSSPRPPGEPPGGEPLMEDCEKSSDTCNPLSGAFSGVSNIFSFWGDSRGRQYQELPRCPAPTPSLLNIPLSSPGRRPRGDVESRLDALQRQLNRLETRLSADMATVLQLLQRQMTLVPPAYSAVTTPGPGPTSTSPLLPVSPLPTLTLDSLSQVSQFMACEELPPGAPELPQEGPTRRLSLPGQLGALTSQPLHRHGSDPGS

| SMILES | hERG current change (%, negative = inhibition) at 10uM [%] |
| --- | --- |
| CCc1nnc(NC(=O)CSc2nc3c(c(=O)n2C)SC(C)C3)s1 (centres unmarked) | -2.54 |
| CCCN(CC(=O)Nc1ccccc1C)C(=O)CCl | -0.969 |
| O=C(c1ccco1)N1CCC(c2nc(-c3ccc(F)cc3)no2)CC1 | -41.8 |
| CC(C)(C)NC(=O)CN(C(=O)CCC(=O)Nc1nccs1)c1ccc(F)cc1 | 12.6 |
| CCN(CC(=O)Nc1ccc2c(c1)OCCO2)C(=O)/C=C/c1ccc(F)cc1 | -7.2 |
| O=C(Nc1cc(Cl)cc(Cl)c1)C1CCC(=O)N1Cc1ccccc1Cl (centres unmarked) | 8.65 |
| c1ccc(-c2nc(NCCCn3ccnc3)c3ccccc3n2)cc1 | -59.3 |
| CC(C)(C)c1csc(NC(=O)c2c(F)c(F)c(F)c(F)c2F)n1 | -63.9 |
| Cc1cccc(CN2CCN(CC(=O)NCCCN3CCN(c4ccc(F)cc4)CC3)C2=O)c1 | -69.8 |
| CCC(=O)Nc1ccc(N/C(N)=N/c2nc(C)cc(C)n2)cc1 | -4.25 |
| CCOC(=O)N1CCN(C(=O)C2CC(=O)N(c3ccc(OC)cc3)C2c2ccc(OC)cc2)CC1 (centres unmarked) | -13.2 |
| CN(C)CC/C=C1\c2ccccc2Sc2ccc(Cl)cc21.Cl | -56.7 |
| CN1CCN(c2ccccc2NC(=O)COc2ccc(C3CCCCC3)cc2)CC1 | 16.8 |
| O=C(CCCn1c(=O)c2cccn2c2cccnc21)NCc1cccc(Br)c1 | -13.8 |
| Cc1ccc2[nH]c(-c3ccccc3)c(CN3CCCC3)c(=O)c2c1 | -12.2 |
| O=C(Nc1ccc(F)cc1F)C1CCN(c2ncnc3c2sc2cccc(F)c23)CC1 | 3.98 |
| Cc1ccc(OCC(=O)Nc2nnc(S(=O)(=O)N3CCC(C)CC3)s2)cc1 | 19.2 |
| CCN(CC(=O)Nc1c(F)cccc1F)C(=O)CCOc1ccc(C)cc1 | -2.71 |
| CCCN1CCC(NC(=O)c2cccc(Oc3ccccc3)c2)CC1 | -51.9 |
| COc1ccc(/C=N/Nc2ncnc3sc(C)c(C)c23)cc1 | -8.19 |
| O=c1[nH]nc(N/N=C/c2ccc(Cl)cc2Cl)c(=O)[nH]1 | -1.17 |
| Cc1cc(C(F)(F)F)nn1Cc1ccc(C(=O)NCc2ccco2)o1 | 5.14 |
| COC(=O)CSc1nnc2n1C(C)(C)Cc1ccccc1-2 | 3.46 |
| COc1ccc(NC(=O)c2cccc([N+](=O)[O-])c2)cc1 | 13 |
| COc1ccc(OC)c(CCNC(=O)C(C)n2nc(C)c3c(C)n(-c4ccc(C)cc4)nc3c2=O)c1 (centres unmarked) | -53.2 |
| NC(=O)COC(=O)c1c2c(nc3ccccc13)CCCCC2 | -23.2 |
